In the library only some 2.5% were active in any assay of this set; here they are far more common.
MEKK2 WT-MEK5 = raises or lowers MEK5 binding to wildtype human MEKK2 PB1 domain | Q9Y2U5 | bead flow cytometry, Alexa488-MEK5 binding to MEKK2 WT; actives lie on both sides | binding response (% of control), % at 10 µM | 290,000 compounds, 1.1% hits | AID 1531; in the data active means binding response below about 67% or above about 130%
UBC13 inh = blocks human UBC13 polyubiquitin chain formation; AID 485273; TR-FRET; 330,000 compounds, 0.47% hits; P61088; inhibition, % at 20 µM; in the data active means inhibition above about 45%, passing the limit was not always enough
Target sequence (P61088 whole entry, looked up): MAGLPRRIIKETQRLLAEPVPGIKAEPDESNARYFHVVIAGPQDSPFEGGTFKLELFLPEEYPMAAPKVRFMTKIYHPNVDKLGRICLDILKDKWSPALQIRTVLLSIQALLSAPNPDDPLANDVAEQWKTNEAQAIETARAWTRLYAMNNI
MEKK2 mut-MEK5 = signal of MEK5 binding to mutant human MEKK2 PB1 domain; bead flow cytometry, Alexa488-MEK5 binding to MEKK2 mutant; percent response, % at 10 µM; 290,000 compounds, 0.35% hits; in the data active means percent response above about 24%, passing the limit was not always enough
Rce1 inh = blocks yeast Ras-converting enzyme. Q03530. yeast membranes, quenched prenylated peptide cleavage fluorescence. calls only. 290,000 compounds, 0.27% hits;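 active means fall in fluorescence gain of 50% or more versus controls, with final raw signal at or below 3038400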;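 further: plate controls were neutral control wells for no effect and wells lacking membranes for full effect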
Target sequence (Q03530 whole entry, looked up): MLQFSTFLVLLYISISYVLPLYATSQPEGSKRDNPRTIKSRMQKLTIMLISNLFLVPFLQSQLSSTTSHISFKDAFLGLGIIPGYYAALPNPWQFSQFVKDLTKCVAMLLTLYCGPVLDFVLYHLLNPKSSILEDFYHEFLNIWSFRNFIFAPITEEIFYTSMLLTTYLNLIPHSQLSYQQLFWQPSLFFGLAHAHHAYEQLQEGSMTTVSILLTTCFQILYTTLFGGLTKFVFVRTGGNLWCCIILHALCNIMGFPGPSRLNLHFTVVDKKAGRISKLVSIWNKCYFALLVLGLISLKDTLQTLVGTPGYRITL
MEKK3 PB1 HTS = raises or lowers MEK5 binding to the human MEKK3 PB1 domain | bead-based flow cytometry, Alexa488-MEK5 binding to MEKK3; actives lie on both sides; 0 = blocked by unlabeled MEK5, 100 = vehicle | 290,000 compounds, 1.4% hits | binding response (% of control), % at 10 µM;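 active means binding response more than 3 SD above or below the average of its plate-row segment, actives on both sides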;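 further: Alexa488 bead fluorescence after subtracting the streptavidin-only scavenger bead signal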
Active calls of the source: *; [ ] = remark or other dose.

What do the screens show for `Cc1nc2c(C(=O)N3CCN(C)CC3)cnn2c(C)c1Cc1ccc(Cl)cc1`?
MEKK2 WT-MEK5: 101; UBC13 inh: 15; MEKK2 mut-MEK5: 8; Rce1 inh: active; MEKK3 PB1 HTS: 103

How did CC1(C)CCCN(C(=O)c2coc(=O)c(Br)c2)C1 do in these assays?
MEKK2 WT-MEK5: 98; MEKK2 mut-MEK5: 0; Rce1 inh: active; MEKK3 PB1 HTS: 100

Results for CCN(CC)c1ccc(/C=C/C(=O)C2C(=O)C=C(C)OC2=O)cc1 (configuration not stated) ?
MEKK2 WT-MEK5: 72; UBC13 inh: -58; MEKK2 mut-MEK5: 61*; Rce1 inh: inactive; MEKK3 PB1 HTS: 108

What do the screens show for `COc1ccc2c(c1)cc(C(=O)N[C@@H](CCSC)C(=O)N1CCC(C(=O)O)CC1)n2C`?
MEKK2 WT-MEK5: 103; UBC13 inh: 6; MEKK2 mut-MEK5: -1; Rce1 inh: active; MEKK3 PB1 HTS: 100

How did CC(C)(C)C(=O)NC1CC2CCCC(C1)N2C(=O)Nc1ccccc1 (configuration not stated) do in these assays?
MEKK2 WT-MEK5: 112; UBC13 inh: -17; MEKK2 mut-MEK5: 16; Rce1 inh: inactive; MEKK3 PB1 HTS: 109

Results for O=c1[nH]c2ccc(S(=O)(=O)N3CCN(C4CCCCC4)CC3)cc2[nH]c1=O ?
MEKK2 WT-MEK5: 99; UBC13 inh: 12; MEKK2 mut-MEK5: 2; Rce1 inh: active; MEKK3 PB1 HTS: 101

How did CC1CN(c2ccc(Cl)cc2[N+](=O)[O-])CCN1S(C)(=O)=O (configuration not stated) do in these assays?
MEKK2 WT-MEK5: 84; UBC13 inh: -2; MEKK2 mut-MEK5: -14; Rce1 inh: inactive; MEKK3 PB1 HTS: 86

How did COc1ccc(Cl)cc1NC(=S)NCCSc1ccc(C)cc1 do in these assays?
MEKK2 WT-MEK5: 122; UBC13 inh: -6; MEKK2 mut-MEK5: 9; Rce1 inh: inactive; MEKK3 PB1 HTS: 102

Results for CCn1c(=O)c(=O)[nH]c2cc(C(=O)N(C)Cc3ccc(OC)c(F)c3)ccc21 ?
MEKK2 WT-MEK5: 97; UBC13 inh: 1; MEKK2 mut-MEK5: 7; Rce1 inh: inactive; MEKK3 PB1 HTS: 101

What do the screens show for `CCOC(=O)C(=O)Nc1cc(C)on1`?
MEKK2 WT-MEK5: 88; UBC13 inh: -6; MEKK2 mut-MEK5: -12; Rce1 inh: inactive; MEKK3 PB1 HTS: 95

What do the screens show for `CC(=O)c1cccc(NC(=O)CSc2ncc(C(=O)Nc3ccccc3)c(=O)n2C)c1`?
UBC13 inh: 73*; Rce1 inh: inactive

What do the screens show for `Cc1cc(C(=O)CCC(=O)NCC2COc3ccccc3O2)c(C)s1` (configuration not stated)?
UBC13 inh: 0; Rce1 inh: inactive

What do the screens show for `C=CCN1CN(S(=O)(=O)c2cccc(Cl)c2)c2nc3ccccc3nc21`?
MEKK2 WT-MEK5: 93; UBC13 inh: -8; MEKK2 mut-MEK5: 0; Rce1 inh: inactive; MEKK3 PB1 HTS: 101

How did CCNC(=S)N(CCCN(C)C)Cc1cc2cc3c(cc2[nH]c1=O)OCCO3 do in these assays?
MEKK2 WT-MEK5: 105; UBC13 inh: 8; MEKK2 mut-MEK5: 4; Rce1 inh: inactive; MEKK3 PB1 HTS: 103

Results for CCOC(=O)C[C@H]1c2ccccc2S(=O)(=O)N1Cc1cc(OC)c(OC)c(OC)c1 ?
MEKK2 WT-MEK5: 101; UBC13 inh: 6; MEKK2 mut-MEK5: -1; Rce1 inh: active; MEKK3 PB1 HTS: 103

How did CCOCc1nnc(NC(=O)CS(=O)(=O)c2ccc(C)cc2)s1 do in these assays?
MEKK2 WT-MEK5: 77; UBC13 inh: 6; MEKK2 mut-MEK5: -10; Rce1 inh: inactive; MEKK3 PB1 HTS: 80*[inhibitor]

What do the screens show for `COc1cc(C(=O)Nc2ccc3c(c2)CCN3C(C)=O)cc(OC)c1OC`?
MEKK2 WT-MEK5: 173*; UBC13 inh: 5; MEKK2 mut-MEK5: 21; Rce1 inh: inactive; MEKK3 PB1 HTS: 101

Results for COc1ccc(-c2oc3ccccc3c2C(=O)OCc2ccccc2OC)cc1 ?
MEKK2 WT-MEK5: 94; UBC13 inh: 28; MEKK2 mut-MEK5: -7; Rce1 inh: active; MEKK3 PB1 HTS: 97

What do the screens show for `CC(=O)Nc1cccc(OCCCNS(=O)(=O)c2ccc(C#N)cc2)c1`?
MEKK2 WT-MEK5: 96; UBC13 inh: 1; MEKK2 mut-MEK5: -3; Rce1 inh: inactive; MEKK3 PB1 HTS: 96

How did O=C(COc1ccc(Cl)cc1)NCc1n[nH]c(=O)c2ccccc12 do in these assays?
UBC13 inh: 0; Rce1 inh: inactive

Results for Cc1cc(C)n(-c2nc3ccccc3c(=O)n2OCC(=O)N(C)C)n1 ?
MEKK2 WT-MEK5: 105; UBC13 inh: -14; MEKK2 mut-MEK5: 5; Rce1 inh: active; MEKK3 PB1 HTS: 102

What do the screens show for `CC(=O)N1CCN(C(c2ccccc2)c2ccccc2)CC1`?
MEKK2 WT-MEK5: 83; UBC13 inh: -8; MEKK2 mut-MEK5: -5; Rce1 inh: inactive; MEKK3 PB1 HTS: 76

What do the screens show for `O=C(Nc1cccnc1Oc1ccc(Cl)cc1)c1cccc2ccccc12`?
MEKK2 WT-MEK5: 99; UBC13 inh: 4; MEKK2 mut-MEK5: 3; Rce1 inh: active; MEKK3 PB1 HTS: 98

What do the screens show for `Clc1nc(Nc2ccc(N3CCOCC3)cc2)c2ccccc2n1`?
MEKK2 WT-MEK5: 89; UBC13 inh: 22; MEKK2 mut-MEK5: -10; Rce1 inh: inactive; MEKK3 PB1 HTS: 98

Results for O=C(N/N=C/C1CC=CCC1)c1ccc(O)cc1O (configuration not stated) ?
MEKK2 WT-MEK5: 89; UBC13 inh: 1; MEKK2 mut-MEK5: -3; Rce1 inh: active; MEKK3 PB1 HTS: 86

What do the screens show for `CCN(CC)CCNc1ncnc2c1sc1nc(N3CCCC3)c3c(c12)CC(C)(C)OC3`?
MEKK2 WT-MEK5: 150*; UBC13 inh: 20; MEKK2 mut-MEK5: 32; Rce1 inh: inactive; MEKK3 PB1 HTS: 110

How did Cc1ccc(Cl)cc1N(CC(=O)NC1CCCC1)C(=O)c1csnn1 do in these assays?
MEKK2 WT-MEK5: 97; UBC13 inh: 6; MEKK2 mut-MEK5: 1; Rce1 inh: inactive; MEKK3 PB1 HTS: 100

What do the screens show for `COc1ccccc1-n1cc([C@@H]2C[C@H]3CN(c4ccccc4)C(=O)[C@]34CCCN24)cn1`?
MEKK2 WT-MEK5: 71; UBC13 inh: 1; MEKK2 mut-MEK5: 138*; Rce1 inh: inactive; MEKK3 PB1 HTS: 104

How did Cc1nn(C(C)C)c(C)c1CN1CCC(C(=O)Nc2cccc(-c3cccc(F)c3)c2)CC1 do in these assays?
MEKK2 WT-MEK5: 135*; UBC13 inh: 5; MEKK2 mut-MEK5: 9; Rce1 inh: inactive; MEKK3 PB1 HTS: 99

Screening results as filed in PubChem BioAssay.
